Assay results as given in PubChem BioAssay (Tox21).
Where “and” joins values, the source holds several entries; their conditions need not be identical. Identical values can stand only once. Records with an inconclusive call do not appear. Calls of active or inactive are those of the source. The call rests on the fitted dose curve.

How the values were obtained:
[1] = molecular target: Acetylcholinesterase (Homo sapiens) (UniProt P22303); experiment: Acetylcholinesterase (AChE) small molecule antagonists: colormetric cell-based qHTS assay (AID 1347395); further: nearly all actives have a fitted effect of over 30% in size; further: potency means the concentration at half of the fitted maximal effect
In short: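 Colorimetric read-out: DTNB detects thiocholine released when cellular AChE in SH-SY5Y cells hydrolyses acetylthiocholine. Cells attached overnight, received compound for 30 min at 37 C, then substrate mix for 90 min at 37 C.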

[2] = molecular target: Acetylcholinesterase (Homo sapiens) (UniProt P22303); experiment: Acetylcholinesterase (AChE) small molecule antagonists: enzyme-based qHTS assay (AID 1347397); settings: Potency: AChE enzyme activity inhibition; outcome: AChE enzyme activity inhibition; further: nearly all actives have a fitted effect of over 55% in size; further: potency means the concentration at half of the fitted maximal effect
In short: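 First, recombinant human AChE (50 mU/mL as dispensed) received test compound or DMSO. Second, plates stood 30 min at room temperature. Third, DTNB and acetylthiocholine were added, followed by 10 min at room temperature and colorimetric detection.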

[3] = molecular target: Acetylcholinesterase (Homo sapiens) (UniProt P22303); experiment: Acetylcholinesterase (AChE) small molecule antagonists: fluorescence cell-based qHTS assay (AID 1347398); settings: Potency: AChE activity; outcome: AChE activity; further: nearly all actives have a fitted effect of over 50% in size; further: potency means the concentration at half of the fitted maximal effect
In short: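 Homogeneous quantitative HTS format. SH-SY5Y cells seeded at 2,000 per well settle overnight at 37 C. Compound pretreatment runs 30 min (37 C, 5% CO2); substrate/probe mix then reacts 40 min at RT before reading 490/520 nm.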

[4] = molecular target: Acetylcholinesterase (Homo sapiens) (UniProt P22303); experiment: Acetylcholinesterase (AChE) small molecule antagonists: enzyme-based qHTS assay with human liver microsomes (AID 1347399); settings: Potency: qHTS inhibition; outcome: qHTS inhibition; further: nearly all actives have a fitted effect of over 60% in size
In short: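 Recombinant human AChE (50 mU/mL in the enzyme mix) and human liver microsomes (0.25 mg/mL final) were preincubated with compound and NADPH (0.25 mg/mL final) for 30 min at 37 C. Acetylthiocholine/DTNB was then added; thiocholine was read colorimetrically after 10 min at room temperature.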

Measured: Potency

Sequence of Acetylcholinesterase (Homo sapiens) (P22303 whole entry, looked up): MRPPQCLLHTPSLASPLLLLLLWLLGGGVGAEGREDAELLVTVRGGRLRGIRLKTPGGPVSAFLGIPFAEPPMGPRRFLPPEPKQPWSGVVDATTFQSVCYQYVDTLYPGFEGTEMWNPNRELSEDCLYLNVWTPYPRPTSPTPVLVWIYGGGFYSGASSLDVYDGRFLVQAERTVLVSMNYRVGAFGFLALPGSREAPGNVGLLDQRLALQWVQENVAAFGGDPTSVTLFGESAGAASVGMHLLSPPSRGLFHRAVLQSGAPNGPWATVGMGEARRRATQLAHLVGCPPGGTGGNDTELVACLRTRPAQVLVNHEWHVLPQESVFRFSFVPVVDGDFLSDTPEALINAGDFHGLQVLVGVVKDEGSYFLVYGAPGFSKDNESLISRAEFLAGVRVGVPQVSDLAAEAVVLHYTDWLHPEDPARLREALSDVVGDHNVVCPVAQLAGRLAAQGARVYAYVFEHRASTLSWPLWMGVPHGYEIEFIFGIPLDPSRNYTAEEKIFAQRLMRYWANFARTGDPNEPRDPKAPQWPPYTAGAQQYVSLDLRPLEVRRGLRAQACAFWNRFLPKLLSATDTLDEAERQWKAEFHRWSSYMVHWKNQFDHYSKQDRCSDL

Nc1ccc(N)c(Cl)c1
active: [1] 8.92 µM and 22.4 µM | [2] 8.92 µM and 8.94 µM | [3] 5.63 µM and 10 µM
inactive: [4]

CCOC(=O)c1c(C)n(C)c2ccc(O)cc12
inactive: all assays above

CN1CCN(c2c(F)cc3c(=O)c(C(=O)O)cn(CCF)c3c2F)CC1
inactive: all assays above

CCN1CCCC1CN (stereo not given)
inactive: all assays above

Cc1ccc(C(C)C)c(O)c1
inactive: all assays above

Nc1ccc2cc3ccccc3cc2c1
inactive: all assays above

CCCCCCC=O
inactive: all assays above

NS(=O)(=O)c1ccc(N2CCCCS2(=O)=O)cc1
inactive: all assays above

c1ccc2cc3ccccc3cc2c1
inactive: all assays above

Cc1c(N)cccc1C(F)(F)F
inactive: all assays above

CCOc1nc2cccc(C(=O)O)c2n1Cc1ccc(-c2ccccc2-c2nn[nH]n2)cc1
inactive: all assays above

CC(=O)N(CC(O)CO)c1c(I)c(C(=O)NCCO)c(I)c(C(=O)NCC(O)CO)c1I (stereo not given)
inactive: all assays above

C/C=C(\C)C(=O)OCc1ccccc1
inactive: all assays above

CCCCC(CC)COC(=O)CC#N (stereo not given)
inactive: all assays above

CC(C)COC(=O)c1ccc(N)cc1
inactive: all assays above

OC(CCl)CCl
inactive: all assays above

Nc1c(Cl)cc(Cl)cc1[N+](=O)[O-]
inactive: all assays above

CCCCCC(=O)O
inactive: all assays above

O=C(O)CCNC(=O)c1ccc(N=Nc2ccc(O)c(C(=O)O)c2)cc1
inactive: all assays above

c1ccc2c(c1)Cc1ccccc1-2
inactive: all assays above

O=[N+]([O-])c1ccc(/C=C/c2ccc([N+](=O)[O-])cc2S(=O)(=O)O)c(S(=O)(=O)O)c1
inactive: all assays above

CCCCOCCOCCOC(=O)CCCCC(=O)OCCOCCOCCCC
inactive: all assays above

CNc1c2c(nn1C)CCCC2
inactive: all assays above

C=CC(=O)OCCCCCCCC
inactive: all assays above

OC[C@@H](O)[C@@H](O)[C@H](O)[C@H](O)CO
inactive: all assays above

Clc1cc(Cl)c(Cl)c(Cl)c1Cl
inactive: all assays above

CC(Cl)COP(=O)(OCC(C)Cl)OCC(C)Cl (stereo not given)
inactive: all assays above

CCNc1cc(O)ccc1C
inactive: all assays above

CN(C)CCC(c1ccccc1)c1ccccn1 (stereo not given)
inactive: all assays above

CN1CCN(C2=Nc3cc(F)ccc3Cc3ccccc32)CC1
inactive: all assays above
